Test results taken from PubChem BioAssay (NCI).
About 83,000 compounds went through this panel and 20% of them were active in at least one assay; those are over-represented in the sample as a whole.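 48-hour exposure, single concentration, 96-well plates; percent growth endpoint where 0 means no net growth. Active: below 10.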 Activity calls are given as the source filed them.

The molecules below were run on HL-60(TB) leukemia (assay: NCI-60 one-dose screen, 48 h (100 = growth as untreated, 0 = no growth, -100 = all killed)). Details: 10 µM unless noted.
For `CCOC(=O)C(=O)CC(=O)c1ccccc1`, the growth was 95.5% (inactive).
`NC(=N\N=C/Cc1ccccc1)/C(N)=N\N=C\Cc1ccccc1` was tested, and the growth was 70.8% (inactive).
With `C=CCNC(=O)/C(=C/c1cccc([N+](=O)[O-])c1)NC(=O)c1ccccc1` the growth was 137% (inactive).
`CCCCCCCCCCCCSC1=CC(=O)C=CC1=O` was tested, and the growth was -32.3% (active).
With `COc1ccc(C2CC(c3ccc(OC)cc3OC)=NN2c2ccc(S(N)(=O)=O)cc2)cc1` (stereo not given) the growth was 61.2% (inactive).
For `O=c1ncc(-c2ccc(C(F)(F)F)cc2)c(NC2CCCCCC2)[nH]1`, the growth was 23.3% (inactive).
In the case of `COc1cc(C2C=C(C)N=C3SC=NN32)cc(OC)c1OC` (stereo not given), the growth is reported as 94.7% (inactive).
For `O=C(N/N=C\c1cc(Cl)ccc1O)N/N=C/c1cc(Cl)ccc1O`, the growth was 6.64% (active).
`c1csc(-c2cn3nc(-c4c[nH]c5ccccc45)sc3n2)c1` was tested, and the growth was 7.07% (active).
For `CCc1cccc2c1S/C(=C/c1ccc(Cl)cc1)C2=O`, the growth was 93.5% (inactive).
For `O=S(=O)(OCCO)c1ccccc1`, the growth was 107% (inactive).
For `N=C(N)c1ccc(-c2ccc(-c3ccc(Cl)c(Cl)c3)s2)nc1`, the growth was -43.9% (active).
In the case of `Oc1[nH]c2ccc(Cl)cc2c1/C=c1/ccc2c(c1)N=C(c1ccc(F)cc1)N=2`, the growth is reported as 51.5% (inactive).
In the case of `Cc1ccc(S(=O)(=O)N/N=C\c2cc(Cl)ccc2O)cc1`, the growth is reported as 91.7% (inactive).
With `O=C(CCNC(=O)c1nc(-c2ccccc2)n(-c2ccc(Cl)cc2)n1)NO` the growth was 96.8% (inactive).
In the case of `CSc1ncc(C)c(Nc2ccc(Cl)cc2)n1`, the growth is reported as 112% (inactive).
With `COC(=O)C(CCC(=O)CCl)N1C(=O)c2ccccc2C1=O` (stereo not given) the growth was 84.5% (inactive).
With `NNCCc1ccc(NC(=O)CCCc2ccc(/C=C/C(=O)NO)cc2)cc1` the growth was 18.3% (inactive).
With `CCNC(=O)N1CCc2c(Cl)c3c(c(OC)c2[C@@H]1[C@H]1OCc2c1ccc(OC)c2OC)OCCO3` the growth was -2.42% (active).
With `CSC(=S)N/N=C(\C)c1ccccn1` the growth was -12.1% (active).
`CC[C@]12C=CCN3CC[C@@]4(c5ccc(OC)cc5N(C)[C@H]4[C@@](O)(C(=O)OC)[C@@H]1OC(=O)CCC(=O)O[C@H]1CC[C@H]4[C@@H]5CC[C@H]6CC(=O)CC[C@]6(C)[C@H]5CC[C@]14C)[C@@H]32` was tested, and the growth was -38.2% (active).
With `O=C(Nc1ccc(Nc2ccncc2)cc1)c1ccc(C(=O)Nc2ccc(Nc3ccncc3)cc2)cc1` the growth was 23% (inactive).
With `CN1CCN(Cc2ccc(NC(=O)c3cncc(C#Cc4cncc5nccnc45)c3)cc2C(F)(F)F)CC1` the growth was 1.66% (active).
For `COc1cc(CNc2ccccc2C(=O)N2CCN(C(=O)c3cc(-c4cc(OC)c(OC)c(OC)c4)n4nc(-c5ccccc5)cc4n3)CC2)cc(OC)c1OC`, the growth was 34.7% (inactive).
`COc1ccc(-c2nn(-c3cccc(NC(=O)Nc4ccc(Cl)c(C(F)(F)F)c4)c3)cc2-c2ccncc2)cc1Cl` was tested, and the growth was -11.3% (active).
In the case of `CSc1nc2ccccc2cc1/C=C1/C=C(c2ccccc2)NC1=O`, the growth is reported as 85.7% (inactive).
For `O=C(Nc1cccc2[nH]c(C(F)(F)F)nc12)c1ccc(Br)cc1F`, the growth was 22.4% (inactive).
With `CNc1ccc(NC)c2c1C(=O)c1ccccc1C2=O` the growth was 87.3% (inactive).
With `CCN(CC)CC(O)CNc1ccc(NCC2CO2)c2c1C(=O)c1ccccc1C2=O` (stereo not given) the growth was -25.2% (active).
With `C#C[C@@]1(O)[C@@H](CO)O[C@@H](n2cc(C(F)(F)F)c3c(N)ncnc32)[C@@H]1O` the growth was -37.6% (active).
With `COc1cc(-c2nc3c(ncc4ccc(=O)n(-c5ccccc5)c43)s2)cc(OC)c1OC` the growth was 94.1% (inactive).
For `CC1C(=O)c2ccccc2CC1C(=O)O` (stereo not given), the growth was 99.7% (inactive).
In the case of `COC(=O)[C@]1(C)CCC[C@]2(C)c3ccc(C(C)C)cc3C(=O)[C@@H](Br)[C@@H]12`, the growth is reported as 68.1% (inactive).
`CNC(=S)NNC(=O)C1CC1` was tested, and the growth was 73.3% (inactive).
For `Cc1ccccc1COc1ccc(-c2ccnn2-c2ccc(Cl)cc2)cc1`, the growth was 13.3% (inactive).
With `CCCCCCCC(=O)SCC/C=C/[C@@H]1CC(=O)NCc2nc(co2)C2=N[C@@](C)(CS2)C(=O)N[C@@H](C(C)C)C(=O)O1` the growth was 8.71% (active).
In the case of `CC[N+](CC)=c1ccc2nc3c(cc(N)c4ccccc43)oc-2c1`, the growth is reported as -55.6% (active).
In the case of `CC(=O)C1=C(O)C=C2Oc3c(C(=O)/C=C/c4cc(C(F)(F)F)cc(C(F)(F)F)c4)c(O)c(C)c(O)c3[C@]2(C)C1=O`, the growth is reported as -35.2% (active).
`CN1C(=O)N(C)C2C1NN=c1s/c(=C\c3ccc([N+](=O)[O-])cc3)c(=O)n12` (stereo not given) was tested, and the growth was 7.14% (active).
For `O=C(Nc1ncc(Cc2cccc(C(F)(F)F)c2)s1)c1ccc(-n2cnnn2)cc1`, the growth was 70.8% (inactive).
